Usually inhibition stands for the percentage by which the read-out fell short of the control.

In test [1] the test system is TRPC4 beta (transient receptor potential cation channel C4), mouse. The experiment in a line: TRPC4 cation channel opening, retest – cell-based, Fluo4 calcium, HEK293 TRPC4beta/mu-opioid, duplicates, 10 µM, confirmation (AID 2426;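 active = fluorescence ratio normalized to control raised more than 50% in primary screen plus both repeat runs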). The following applies: Fluo4 calcium fluorescence, at 10 µM; active compounds read high.
In test [2] the test system is transient receptor potential cation channel C4 beta (TRPC4), mouse. The experiment in a line: TRPC4 cation channel opening, second retest – cell-based, second round, Fluo4, HEK293 TRPC4beta/mu-opioid, 1 µM, confirmation (AID 2461;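 active = primary screen active and over 50% activation in each of two duplicate runs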). The following applies: Fluo4 calcium fluorescence, at 1 µM; active compounds read high.
Test [3] deals with TRPC4 (transient receptor potential cation channel C4 beta), mouse. Kind of test: potentiation of DAMGO EC20 TRPC4 response – cell-based, second round, Fluo-4, HEK293 TRPC4beta/mu-opioid, 1 µM, confirmation (AID 2554;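 active = primary screen hit whose fluorescence ratio, in both repeats, exceeds the weak agonist control mean by 3 SD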). The conditions noted are these: DAMGO EC20, Fluo-4 calcium flux, at 1 µM; active compounds read high. In general terms: A change in cytosolic calcium serves as a functional read-out for many receptors and channels.

Test [4] has as its system TRPC4 beta (transient receptor potential cation channel C4), mouse. Kind of test: potentiation of DAMGO EC20 TRPC4 response – cell-based, Fluo-4, HEK293 TRPC4beta/mu-opioid, confirmation (AID 2555). The conditions noted are these: DAMGO EC20, Fluo-4 calcium flux, at 10 µM; active compounds read high.
Test [5] concerns the target Short transient receptor potential channel 4 (Mus musculus) (UniProt Q9QUQ5). The experiment in a line: blockers of DAMGO-evoked TRPC4 calcium flux – cell-based, Fluo4, HEK293 TRPC4beta/mu-opioid, confirmation (AID 2636;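 active = calcium signal cut by more than 3 SD below the full-agonist control yet still positive, in both repeats and the earlier primary screen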). The conditions noted are these: at 10 µM; active compounds read high.
Test [6] has the same target. The experiment in a line: blockers of DAMGO-evoked TRPC4 calcium flux – cell-based, second round, Fluo4, HEK293 TRPC4beta/mu-opioid, 1 µM, confirmation (AID 2637;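 active = calcium signal ratio cut to more than 3 SD under the fully stimulated control mean yet still positive, in both repeats and the primary screen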;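 for inhibition: percent of integrated ratio relative to wells lacking test compound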). The conditions noted are these: at 1 µM; active compounds read high.
Test [7] has the same target. The experiment in a line: calcium entry via TRPC4 opening agents – cell-based, HEK293 TRPC4/mu-opioid, Fluo-4 calcium, dose response (AID 434937;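 active = primary screen activator hit with a dose response curve and TRPC4 channel activation at any tested dose; inactive = no activation, no dose response, or not a primary hit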).
For test [8] the target is unchanged. The experiment in a line: potentiation of DAMGO-evoked TRPC4 calcium signal – cell-based, HEK293 TRPC4/mu-opioid, Fluo-4 calcium, EC20 DAMGO, dose response (AID 434941;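 active = earlier screen potentiator hit that boosts the TRPC4 ion channel at some dose, with a dose response; inactive = no potentiation, no dose response, or not a prior hit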;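 note: calcium entry triggered by an EC20 dose of DAMGO at the co-expressed mu-opioid receptor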).
In test [9] the target is Short transient receptor potential channel 6 (Mus musculus) (UniProt Q61143). The experiment in a line: TRPC6 blockade by TRPC4 inhibitor hits – cell-based, HEK293, membrane potential dye, duplicate, selectivity assay for TRPC4 inhibitor project, confirmation (AID 434948;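 active = active in primary screen and both duplicates, each dropping signal beyond three positive-control SD with fluorescence still positive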). The conditions noted are these: HEK293 TRPC6, membrane potential dye fluorescence, at 10 µM, stimulated with maximal-effect acetylcholine; active compounds read high.

For test [10] the target is unchanged. Kind of test: TRPC6 opening by TRPC4 activator hits – cell-based, HEK293, membrane potential dye, duplicate, selectivity assay for TRPC4 activator project, confirmation (AID 434950;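 active = membrane potential signal rise above negative control mean plus 3 SD in both duplicates, also active in the earlier TRPC4 screen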). The following applies: HEK293 TRPC6, membrane potential fluorescence, at 10 µM; activation: active compounds read high; outcome: activation.
Test [11] shares this target. The experiment in a line: positive modulators of mouse TRPC6 channel – HEK293 cells, membrane potential dye, duplicate, selectivity assay for TRPC4 potentiator project, confirmation (AID 434952;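 active = compound raising the membrane signal above positive-control mean plus 3 SD in both repeats, and a primary screen hit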). The following applies: HEK293 TRPC6, membrane potential dye fluorescence, at 10 µM, maximal acetylcholine added after compound; active compounds read high.
Test [12] deals with Short transient receptor potential channel 4 (Mus musculus) (UniProt Q9QUQ5). Kind of test: calcium flux activators in TRPC4/5HT1a cells, counter-screen for TRPC4 activator project, cell-based, second counter screen, HEK293 TRPC4/5HT1a, Fluo-4 (AID 434977;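 active = calcium signal rise above buffer-control mean plus 5 SD in both duplicates, and also a hit in the primary screen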). The conditions noted are these: Fluo-4 calcium flux, at 10 µM; active compounds read high.
Test [13] in a line: serotonin-gated TRPC4 signal block – cell-based, second counter screen, HEK293 TRPC4/5HT1a, Fluo-4, counter-screen for TRPC4 inhibitor project, confirmation (AID 434978;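 active = primary screen active whose calcium signal fell more than 3 SD beyond the full-serotonin control mean in both duplicate plates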;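 for outcome: serotonin given first at submaximal then at maximal dose after compound preincubation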). The following applies: Fluo-4 calcium flux, at 10 µM, serotonin added to trigger calcium flux; active compounds read high. Background: A counterscreen serves to expose hits that act by an unwanted route or on another target.

The test system of test [14] is TRPC4 (mouse), co-expressed with 5HT1a in HEK293. The experiment in a line: enhancement of serotonin-evoked TRPC4 response – cell-based, second counter screen, HEK293 TRPC4/5HT1a, Fluo-4, counter-screen for TRPC4 potentiator project, confirmation (AID 434979;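 active = signal rise over 3 SD above mean of control wells given weak agonist, in both repeats and first screen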). The following applies: Fluo-4 calcium flux, at 10 µM, serotonin added at its EC20 dose; active compounds read high.

A short description of test [15]: nonspecific calcium rise without TRPC4 – cell-based, HEK293 mu-opioid receptor line, counter-screen for TRPC4 activator project, confirmation (AID 449723;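 active = hit in primary screen, with calcium signal over 5 SD above buffer well mean in both duplicates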;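 note: counter screen cells carry the mu-opioid receptor alone and lack TRPC4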). The following applies: HEK293 mu-opioid cells, Fluo-4 calcium fluorescence, at 10 µM; active compounds read high.
Test [16] in a line: nonspecific potentiation of DAMGO calcium response – cell-based, HEK293 mu-opioid receptor line, counter-screen for TRPC4 allosteric potentiator project, confirmation (AID 449724;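 active = calcium signal rise more than 3 SD above the low-dose agonist control mean, in both duplicate plates and the primary screen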;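 note: HEK293 cells carrying mu-opioid receptor only with no TRPC4 channel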). The conditions noted are these: HEK293 mu-opioid receptor cells, Fluo-4 calcium flux, at 10 µM, compound added before EC20 DAMGO stimulus; active compounds read high.

For part of these data: Entries with a potency or affinity are not part of this list. Active and inactive are the calls of the source.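 Rule for the calls, unless noted: active = primary screen hit whose calcium fluorescence ratio, in both repeats, exceeds the weak agonist control mean by 3 SD; inactive = the rest.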

Sequence of Short transient receptor potential channel 6 (Mus musculus) (Q61143 whole entry, looked up): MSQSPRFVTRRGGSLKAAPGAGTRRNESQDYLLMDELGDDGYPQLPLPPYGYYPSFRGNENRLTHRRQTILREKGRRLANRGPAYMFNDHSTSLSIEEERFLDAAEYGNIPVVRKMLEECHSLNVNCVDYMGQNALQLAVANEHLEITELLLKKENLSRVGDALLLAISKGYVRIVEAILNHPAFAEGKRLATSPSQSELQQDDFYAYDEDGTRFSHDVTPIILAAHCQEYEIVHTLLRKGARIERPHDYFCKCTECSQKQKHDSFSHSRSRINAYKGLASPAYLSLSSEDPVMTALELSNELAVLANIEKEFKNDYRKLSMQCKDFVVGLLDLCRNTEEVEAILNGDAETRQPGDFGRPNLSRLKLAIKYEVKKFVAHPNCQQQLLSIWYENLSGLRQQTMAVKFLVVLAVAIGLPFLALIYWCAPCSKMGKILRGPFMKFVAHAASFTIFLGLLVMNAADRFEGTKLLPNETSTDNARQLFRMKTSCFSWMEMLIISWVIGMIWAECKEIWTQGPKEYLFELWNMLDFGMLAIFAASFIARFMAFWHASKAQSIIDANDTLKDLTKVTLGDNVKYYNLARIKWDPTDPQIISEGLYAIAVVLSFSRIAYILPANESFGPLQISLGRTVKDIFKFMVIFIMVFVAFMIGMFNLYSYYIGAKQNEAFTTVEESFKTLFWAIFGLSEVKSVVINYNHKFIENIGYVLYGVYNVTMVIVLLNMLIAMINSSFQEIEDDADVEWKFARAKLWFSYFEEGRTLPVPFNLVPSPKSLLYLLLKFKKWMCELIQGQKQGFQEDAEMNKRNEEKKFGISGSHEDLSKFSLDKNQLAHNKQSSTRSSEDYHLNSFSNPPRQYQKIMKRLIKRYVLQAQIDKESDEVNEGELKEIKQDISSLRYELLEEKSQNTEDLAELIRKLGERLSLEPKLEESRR
Sequence of Short transient receptor potential channel 4 (Mus musculus) (Q9QUQ5 whole entry, looked up): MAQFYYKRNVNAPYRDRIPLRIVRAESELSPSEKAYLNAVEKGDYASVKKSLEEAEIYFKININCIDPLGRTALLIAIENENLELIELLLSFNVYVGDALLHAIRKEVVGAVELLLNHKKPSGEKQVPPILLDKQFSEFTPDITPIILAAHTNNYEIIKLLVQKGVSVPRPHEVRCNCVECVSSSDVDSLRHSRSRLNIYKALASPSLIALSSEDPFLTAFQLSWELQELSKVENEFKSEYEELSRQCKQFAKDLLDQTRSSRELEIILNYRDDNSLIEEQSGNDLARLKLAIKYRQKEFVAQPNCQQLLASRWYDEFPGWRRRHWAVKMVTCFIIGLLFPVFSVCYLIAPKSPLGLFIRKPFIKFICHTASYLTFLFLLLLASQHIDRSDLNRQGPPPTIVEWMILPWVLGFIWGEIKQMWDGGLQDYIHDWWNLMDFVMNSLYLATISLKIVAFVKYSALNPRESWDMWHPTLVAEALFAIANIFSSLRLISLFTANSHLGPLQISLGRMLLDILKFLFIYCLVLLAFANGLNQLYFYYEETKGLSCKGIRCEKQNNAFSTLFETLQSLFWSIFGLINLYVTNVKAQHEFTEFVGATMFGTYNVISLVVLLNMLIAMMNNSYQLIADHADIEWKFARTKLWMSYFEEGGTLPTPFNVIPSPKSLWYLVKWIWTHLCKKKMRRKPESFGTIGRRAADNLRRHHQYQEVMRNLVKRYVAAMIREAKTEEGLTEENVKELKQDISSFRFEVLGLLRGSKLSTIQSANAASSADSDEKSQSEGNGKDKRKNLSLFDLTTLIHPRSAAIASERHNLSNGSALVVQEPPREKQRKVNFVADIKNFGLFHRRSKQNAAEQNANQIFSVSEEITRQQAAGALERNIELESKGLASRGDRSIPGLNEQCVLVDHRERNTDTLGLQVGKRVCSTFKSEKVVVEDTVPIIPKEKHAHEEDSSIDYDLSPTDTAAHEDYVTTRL

Regarding `COc1ccc(CNC(=O)CN(C)Cc2ccccc2F)cc1OC`, the result in test [1], in [2], in test [3], in [4], in test [6] and in test [7] was inactive. Further, the outcome in test [8], in test [9], in test [10], in test [11], in [12] and in test [14] was inactive. Besides, the result in [15] and in test [16] was inactive. Moreover, the inhibition in test [5] was 86% (active); in [13], 34.9% (active).
For `COC(=O)c1ccc(CSc2nc3ccccc3c(=O)n2CC(C)C)o1`, the outcome in [1], in test [2], in test [3], in [4], in test [7] and in test [8] was inactive. Besides, the molecule was classed as inactive in [9], in [10], in test [11], in test [12], in test [14] and in [15]. Also, the outcome in test [16] was inactive. The inhibition in test [5] is 82% (active); in test [6], 41% (active); in test [13] it was 39.8% (active).
As to `CCOC(=O)c1oc2ccccc2c1CN1CCCCC1`, the outcome in [1], in [2], in test [3], in test [4], in test [6] and in [7] was inactive. The outcome in test [8], in test [9], in test [10], in test [11], in [12] and in test [14] was inactive. Moreover, the result in [15] and in test [16] was inactive. Besides, the inhibition in test [5] was 91% (active); in [13], 34.9% (active).
As to `Fc1ccc(-n2cc(CNCCc3ccncc3)c(-c3ccccc3Cl)n2)cc1`, the result in test [1], in [2], in [3], in [4], in test [5] and in [6] was inactive. For the same molecule, the outcome in test [7], in test [8], in test [9], in [10], in [11] and in test [12] was inactive. Moreover, the result in test [13], in test [14], in [15] and in [16] was inactive.
Take `Cc1ccc2c(c1)N(C(=O)CCC(=O)Nc1ccccc1Br)CC(C)O2` (stereo not given): the outcome in test [1], in test [2], in test [3], in test [4], in test [7] and in test [8] was inactive. Moreover, the result in [9], in [10], in test [11], in test [12], in test [14] and in test [15] was inactive. For the same molecule, in test [16], the result was inactive. Further, the values for the inhibition in test [5], in test [6] and in test [13] were 90% (active), 46% (active) and 31.8% (active), respectively.
For the molecule `CCOC(=O)C(C)Sc1nc2c(c(=O)[nH]c(=O)n2C)n1Cc1ccc(Cl)cc1` (stereo not given), the outcome in test [1], in [2], in [3], in test [4], in [7] and in test [8] was inactive. In addition, the molecule was classed as inactive in [9], in [10], in [11], in [12], in test [14] and in test [15]. For the same molecule, the outcome in test [16] was inactive. Besides, the figures for the inhibition in test [5], in test [6] and in test [13] were 93% (active), 68% (active) and 19.9% (active), respectively.
Take `COc1ccc(Nc2cc(C)nc3ccc(OC)cc23)cc1`: the result in [1], in test [2], in test [3], in test [4], in test [6] and in test [7] was inactive. Moreover, the result in [8], in test [10], in test [11], in test [12], in test [13] and in [14] was inactive. The outcome in test [15] and in test [16] was inactive. Further, the inhibition was 91% (active) in test [5] and 29.5% (active) in [9].
For the molecule `CN(C)c1ccc([N+](=O)[O-])cc1C(=O)NCC(c1ccco1)N(C)C` (stereo not given), the outcome in test [1], in [2], in test [3], in test [4], in test [6] and in [7] was inactive. Besides, the outcome in [8], in test [9], in test [10], in test [11], in test [12] and in test [13] was inactive. The result in test [14], in test [15] and in test [16] was inactive. For the same molecule, the inhibition in [5] was 58% (active).
In the case of `Cc1ccccc1CN1CCCC(C(=O)Nc2ccccc2Oc2cccnc2)C1` (stereo not given), the result in test [1], in [2], in test [3], in [4], in test [7] and in test [8] was inactive. Moreover, the outcome in test [9], in test [10], in test [11], in [12], in test [14] and in [15] was inactive. Besides, in test [16], the outcome was inactive. The figures for the inhibition in test [5], in test [6] and in test [13] were 88% (active), 51% (active) and 39.9% (active), respectively.
As to `Cc1cccn2cc(-c3c[nH]c4ccccc34)nc12`, the outcome in test [1], in test [2], in test [3], in test [4], in test [5] and in test [6] was inactive. Moreover, the outcome in test [7], in [8], in test [10], in test [11], in [12] and in test [14] was inactive. Also, the outcome in test [15] and in test [16] was inactive. The inhibition was 33% (active) in test [9] and 35.1% (active) in test [13].
Regarding `CC1(C)CC2CC(C)(CN2C(=O)c2cc(-c3ccc(O)cc3)on2)C1` (stereo not given), the result in test [1], in [2], in test [3], in test [4], in test [6] and in test [7] was inactive. Also, the result in test [8], in [9], in test [10], in test [11], in test [12] and in test [14] was inactive. Also, the outcome in test [15] and in test [16] was inactive. Also, the inhibition is 81% (active) in test [5] and 31.1% (active) in test [13].
`NC(=O)c1nsc(C(=O)N(Cc2ccco2)C(C(=O)NCC2CCCO2)c2ccc(F)cc2)c1N` (stereo not given): the result in [1], in test [2], in test [3], in test [4], in [6] and in test [7] was inactive. Further, the outcome in [8], in test [9], in test [10], in test [11], in test [12] and in test [13] was inactive. The result in test [14], in test [15] and in test [16] was inactive. For the same molecule, the inhibition in test [5] was 76% (active).
Turning to `O=C(c1ccc2c(c1)OCO2)C1CCCN(Cc2ccccc2OC(F)F)C1` (stereo not given), the outcome in test [1], in [2], in [3], in test [4], in test [6] and in test [7] was inactive. Also, the result in test [8], in [9], in [10], in [11], in test [12] and in [14] was inactive. Further, the outcome in test [15] and in [16] was inactive. Also, the figures for the inhibition in test [5] and in test [13] were 89% (active) and 41.6% (active), respectively.
Consider `COc1nc(N=C(N)N)nc2ccc(C)cc12`, for which the result in test [1], in test [2], in [3], in test [4], in test [6] and in test [7] was inactive. In addition, the result in test [8], in test [10], in test [11], in test [12], in [14] and in test [15] was inactive. Moreover, in [16], the outcome was inactive. The results for the inhibition in test [5], in test [9] and in test [13] were 96% (active), 46.5% (active) and 21.1% (active), respectively.
In the case of `C/C(CC(=O)N(C(C)C)C(C)C)=N\NC(=O)COc1ccc(Cl)cc1Cl`, the result in test [1], in test [2], in test [3], in test [4], in test [6] and in test [7] was inactive. For the same molecule, the outcome in [8], in test [9], in [10], in test [11], in test [12] and in [13] was inactive. Besides, the result in test [14], in test [15] and in test [16] was inactive. The inhibition in [5] is 83% (active).

The record behind these values is PubChem BioAssay.
